Our source for the survival values is PubChem BioAssay AID463173 (ICCB-Longwood Screening Facility, Harvard Medical School, 2010).

The structures appear in SMILES notation. The whole screen tested about 52,000 compounds, of which about 4,300 (8.3%) were called active. Cut-off read from the data, not from the text of the source: active = survival mostly below about 52% (no sharp cut-off); inactive = mostly above about 56%. The entries come from a sample that favours actives as a whole.

For this experiment, the system named is DeltatarO mutant. The experiment in a line: S. aureus survival, RN4220 and DeltatarO strains – OD600, teichoic acid synthesis inhibitors, primary screen (AID 463173). The note with it: S. aureus RN4220 wild type/DeltatarO growth, OD600, 18 h, hits give low values, screened at 18.75 µg/mL (by protocol).
For the molecule `Cc1ccccc1C(=O)n1nc(-c2ccco2)nc1NCc1ccc(Cl)cc1`, the survival is 80% (inactive).

As for `Cc1noc(-c2ccc(-c3noc(-c4ccc(Cl)cc4)n3)cc2)n1`, the survival is 66% (inactive).

Take `COc1ccc(/C=C(\C#N)c2nc(-c3cc4ccccc4oc3=O)cs2)cc1OC`: the survival was 65% (inactive).

For `O=C(Nc1ccc(OC(F)(F)F)cc1)C(Cc1ccccc1)NS(=O)(=O)c1cccc2nsnc12` (centres undefined), the survival was 49% (active).

Take `CCCn1c(=NC(=O)c2c(-c3c(F)cccc3Cl)noc2C)c(C(=O)OCC)cc2c(=O)n3ccccc3nc21`: the survival was 164% (inactive).

As for `O=C(Cn1c(=O)nc(-c2ccccc2)c2cc(Cl)ccc21)NCc1ccccc1`, the survival was 83% (inactive).

`O=C(Nc1nc2ccc(F)cc2s1)c1nc(SCc2ccccc2F)ncc1Cl`: the survival was 48% (inactive).

Consider `O=C(NCCCN1CCN(c2ccccc2)CC1)c1nnc(Cc2c(F)cccc2Cl)o1`, for which the survival is 71% (inactive).

Consider `COC(=O)c1cc2occc2n1Cc1ccc(F)cc1Cl`, for which the survival is 30% (active).

For the molecule `O=C1CC(NC2CC2)C(=O)N1c1ccccc1` (centres undefined), the survival was 93% (inactive).

`CCOc1ccc(CC(=O)Nc2c(C(=O)c3ccc(C)cc3)oc3ccccc23)cc1OCC`: the survival was 52% (inactive).

Turning to `CC(C)NC(=O)N1[C@H](c2cccs2)[C@@H](C)C(=O)[C@@H](C)[C@@H]1c1cccs1`, the survival is 51% (inactive).

On to `Cc1ccc(OCCSc2nc3ccccc3n2CC(=O)N2CCOCC2)cc1`, for which the survival was 96% (inactive).

`O=C(Nc1c(Cl)cccc1Cl)c1cc(-c2ccc3c(c2)OCO3)on1`: the survival was 39% (active).

In the case of `CCCCc1nn2c(=O)cc(COC(=O)c3ccc(NC(=O)C(CC)CC)cc3)nc2s1`, the survival was 94% (inactive).

Regarding `O=C(NCc1cccs1)C1CCN(C(=O)N2CCOc3ccccc32)CC1`, the survival was 107% (inactive).

With `Cc1cccc(N2CCN(C(=O)Cn3ncc4c3-c3ccccc3OC4)CC2)c1C`, the survival is 77% (inactive).

Turning to `O=C(CN1CCC(NC(=O)NC2CCCCC2)CC1)Nc1cccc(I)c1`, the survival is 100% (inactive).

Turning to `COc1ccc(NCc2nnc3n2CCCCC3)c(OC)c1`, the survival was 100% (inactive).

`COc1cccc(CNC(=O)CSc2nc(=O)[nH]c3c2CCCC3)c1`: the survival was 85% (inactive).

As for `Clc1ccccc1CNc1nc2ccccc2c2nc(-c3cccnc3)nn12`, the survival was 86% (inactive).

With `CCOC(=O)c1ccc(NC(=O)CCc2c(C)nc3c(c(C)nn3C)c2C)cc1`, the survival is 93% (inactive).

Consider `COc1ccc(C(=O)NCCn2cc(SC(C)c3ccccc3)c3ccccc32)cc1OC` (centres undefined), for which the survival is 61% (inactive).

For `Cc1ccc(C)c(NC(=O)CSc2nncn3c2cc2sccc23)c1`, the survival was 69% (inactive).

On to `O=S(=O)(Nc1nc2n(n1)C(c1ccc(F)cc1)C=C(c1ccccc1)N2)c1ccc(Cl)cc1` (centres undefined), for which the survival was 10% (active).

Take `Cc1cc(Nc2cccc(Cl)c2)nc2ccc(NC(=O)Cc3ccc(Cl)cc3)cc12`: the survival was 105% (inactive).

On to `Cc1cccc(CNC(=O)c2cnc3sc(N4CCCCCC4)nn3c2=O)c1`, for which the survival was 99% (inactive).

On to `O=C(CSc1nc(=O)n(Cc2ccco2)c2c1CCC2)NCc1ccc(Cl)cc1`, for which the survival is 69% (inactive).

As to `CC(=O)N1CCCC1c1nc2ccccc2n1Cc1ccccc1F` (centres undefined), the survival was 61% (inactive).

Turning to `Cc1cc(Cl)c2cccc(Br)c2n1`, the survival was 110% (inactive).

Turning to `COc1cccc(-c2ccc3c(N)c(C(=O)c4ccc(F)cc4)sc3n2)c1`, the survival was 17% (active).

As for `Cc1cc(=O)c2c(ccc3ccccc32)[nH]1`, the survival was 91% (inactive).

For the molecule `Cc1ccc(CN(Cc2ccco2)C(=O)COc2ccccc2C)cc1`, the survival is 40% (active).

Regarding `CC(C)Oc1ccc(CNC(=O)c2ccc(CS(=O)Cc3ccccc3Cl)o2)cc1` (centres undefined), the survival was 109% (inactive).

As to `Cc1cc(/C=C(\C#N)C(=O)N2CCc3ccccc3C2)c(C)n1C`, the survival was 87% (inactive).

Consider `CCOC(=O)c1noc2nc(C)n(Cc3cccc(C#N)c3)c(=O)c12`, for which the survival was 87% (inactive).

Turning to `CCOc1ccc(NC(=O)CCc2c(C)nc3c4c(C)cc(C)nc4nn3c2C)cc1`, the survival is 125% (inactive).

Regarding `CCn1c2ccccc2c2cc(CN3CCN(Cc4ccc(Cl)cc4)CC3)ccc21`, the survival is -1% (active).

For `Cc1cc(C)c2nc(C)cc(Nc3cccc(C(=O)O)c3)c2c1`, the survival is 70% (inactive).

`COc1ccc(-c2nc3ccccc3s2)cc1NC(=O)COc1cccc(C)c1`: the survival is 16% (active).

Turning to `CCn1cc2nc(SCc3cccc(Cl)c3)n(Cc3ccc(C)cc3)c(=O)c2n1`, the survival was 44% (inactive).

Consider `O=C(Nc1ccc(NC(=O)C2CC2)nc1)c1cccc(F)c1`, for which the survival was 77% (inactive).

As to `Cc1ccc(C(=O)N2CCC(c3c[nH]c4ccccc34)(c3c[nH]c4ccccc34)CC2)cc1`, the survival was 87% (inactive).

Turning to `CCC1Oc2ccccc2N(CC(=O)NCCc2ccc(OC)c(OC)c2)C1=O` (centres undefined), the survival was 115% (inactive).

In the case of `COC(=O)c1ccccc1NC(=O)c1c(NC(=O)c2ccco2)sc2c1CCC(C(C)(C)C)C2` (centres undefined), the survival is 137% (inactive).

On to `CCOc1cc(C2c3c(oc4cc(C)cc(C)c4c3=O)C(=O)N2CCO)ccc1O` (centres undefined), for which the survival was 68% (inactive).

As to `Cc1cccc(NC(=O)N2CCN(C(=O)c3nsc4ccccc34)CC2)c1C`, the survival was 88% (inactive).

For the molecule `O=C(NCCCN1CCCCC1)c1cc(Sc2ccc(Cl)cc2)nc2ccccc12`, the survival is 17% (active).

With `Cc1oc(-c2cccc(Cl)c2)nc1CS(=O)(=O)CC(=O)NC(C)CCc1ccccc1` (centres undefined), the survival is 32% (active).

On to `CCOC(=O)c1cnc(SC2CCc3ccccc3C2=O)nc1N` (centres undefined), for which the survival is 79% (inactive).

In the case of `Cc1ccc(C2c3cccn3CCN2S(=O)(=O)c2ccc([N+](=O)[O-])cc2)cc1` (centres undefined), the survival is 99% (inactive).

`CC(=O)c1ccc(NC(=O)Cn2cnc3nc4c(cc3c2=O)CC(C)CC4)cc1` (centres undefined): the survival was 60% (inactive).

Consider `C=CCc1ccc(OCc2ccc(C(=O)Nc3ccc(NC(C)=O)cc3)o2)c(OC)c1`, for which the survival is 121% (inactive).

Consider `CCc1ccc(NC(=O)C(=O)NCC(c2cccnc2)N2CCOCC2)cc1` (centres undefined), for which the survival is 89% (inactive).

For the molecule `COc1ccc(CCNC(=O)CN(c2ccccc2OC)S(=O)(=O)c2ccc(C)cc2)cc1`, the survival is 71% (inactive).

With `Cc1ccc2onc(CC(=O)N3CCN(c4cc(Cl)ccc4C)CC3)c2c1`, the survival is 96% (inactive).

In the case of `CCOc1cccc2sc(NC(=O)c3ccc(S(=O)(=O)N4CCCc5ccccc54)cc3)nc12`, the survival is 74% (inactive).

`Cc1ccc(NC(=O)CCn2nc(C)c3c(C)n(-c4ccccc4)nc3c2=O)cc1Cl`: the survival is 117% (inactive).

As for `CCC(=O)N1c2ccccc2CC1C(=O)NCCc1cc(OC)c(OC)c(OC)c1` (centres undefined), the survival was 129% (inactive).

Consider `CC1CCc2c(sc(NC(=O)CCCOc3ccc(C(C)(C)C)cc3)c2C(N)=O)C1` (centres undefined), for which the survival was 60% (inactive).

As for `CC(=O)c1cccc(NC(=O)C2=CC(c3ccc4c(c3)OCO4)=NS(=O)(=O)N2C)c1`, the survival was 72% (inactive).

As for `CC(C)c1ccc(-c2noc(C3CCCN(C(=O)Cc4cccs4)C3)n2)cc1` (centres undefined), the survival was 40% (active).

As to `O=C(/C=C/c1ccccc1)Nc1ccccc1N1CCN(c2ccccc2)CC1`, the survival was 106% (inactive).

Regarding `Cc1cc(=O)c2cc(C(=O)Nc3ccccc3C)ccc2[nH]1`, the survival was 84% (inactive).

On to `COc1ccc(NC(=O)Cn2c(=O)c3cccn3c3ccccc32)cc1`, for which the survival was 49% (inactive).

For the molecule `COc1ccc(CCN2C(=O)c3[nH]nc(-c4ccccc4O)c3C2c2ccccc2)cc1` (centres undefined), the survival is 22% (active).

For the molecule `Cc1ccc(NC(=O)c2ccc(N(Cc3ccccc3)S(C)(=O)=O)cc2)cc1`, the survival was 64% (inactive).

Regarding `Cc1cc(C)n(CCc2nc3c4ccccc4nc(N4CCN(c5cccc(C)c5C)CC4)n3n2)n1`, the survival is 86% (inactive).

Regarding `COc1ccc(-n2nc(C(=O)Nc3ccccn3)c3c4ccccc4n(C)c3c2=O)cc1`, the survival was 72% (inactive).
